The term inhibition denotes the change of the read-out against control, counted positive when it falls.

Each structure is given as a SMILES string. In all, about 320,000 compounds went through this assay and about 2,100 (0.66%) were called active.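 The calls were made as follows: active = inhibition above the mean inhibition of all tested compounds plus 3 SD, set per campaign (cut at about 40% in these data); inactive = the rest.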 For the sample, actives were picked, then their nearest neighbours and some compounds at random.

The target of this assay is Induced myeloid leukemia cell differentiation protein Mcl-1 (Homo sapiens) (UniProt Q07820). As to the kind of experiment: inhibitors of MCL1 binding to BIM-BH3, primary screen, biochemical, fluorescence polarization (AID 2057).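 Also: 0% = DMSO wells and 100% = unlabeled Bim-BH3 peptide control; higher means more loss of mP so more displacement of Bim peptide.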 To be noted: GST-MCL1 / FITC-Bim-BH3 fluorescence polarization; at 10.9 µM; hits give high values. For orientation: Polarisation of emitted light reports the rotation of a fluorescent probe.
Induced myeloid leukemia cell differentiation protein Mcl-1 (Homo sapiens), sequence (Q07820 whole entry, looked up): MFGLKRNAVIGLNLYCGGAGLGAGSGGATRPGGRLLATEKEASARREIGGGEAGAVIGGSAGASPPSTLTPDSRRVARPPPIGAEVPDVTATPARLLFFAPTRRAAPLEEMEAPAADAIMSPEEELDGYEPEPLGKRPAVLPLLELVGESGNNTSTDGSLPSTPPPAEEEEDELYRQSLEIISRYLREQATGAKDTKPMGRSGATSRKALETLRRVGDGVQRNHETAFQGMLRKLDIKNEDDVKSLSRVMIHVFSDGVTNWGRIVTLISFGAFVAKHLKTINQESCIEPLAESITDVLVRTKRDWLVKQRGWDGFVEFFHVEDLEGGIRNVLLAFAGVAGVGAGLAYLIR
`COC(=O)C1CCN(C(=O)c2cc(=O)[nH]c3ccccc23)CC1`: the inhibition is -5.36% (inactive).
Next, `CN(C)S(=O)(=O)c1ccc(N/C=C(\[N+](=O)[O-])S(=O)(=O)c2ccccc2)cc1`: 2.14% (inactive).
With `COc1ccc(N(CC(=O)NC2CCCCC2)S(=O)(=O)c2c(C)[nH]c(=O)[nH]c2=O)cc1`, the inhibition is 5.18% (inactive).
In the case of `COc1cc(SC)ccc1C(=O)Nc1cc(C)ccn1`, the inhibition is 0.12% (inactive).
Turning to `NC(=O)C1=C[C@@H](c2ccc3c(c2)OCO3)C[C@@H](OCCCCO)O1`, the inhibition was 12.6% (inactive).
The same measure for `O=C(C1=C(O)C(=O)N(c2ncccn2)C1c1cccs1)c1ccco1` (stereo not given): 117% (active).
Regarding `Cc1ccc(OS(=O)(=O)c2ccc(-c3csc(C)n3)s2)c(C)c1`, the inhibition is 2.53% (inactive).
`COc1ccc(CCN2C(=O)N(c3ccc(OC)cc3)C(=O)C2CC(=O)Nc2ccc(OC)cc2)cc1` (stereo not given): the inhibition was 2.06% (inactive).
Take `Cc1cccn2c(=O)c3cc(C(=O)NCCN4CCOCC4)c(=N)n(Cc4cccnc4)c3nc12`: the inhibition is 46.7% (active).
Next, `COc1ccc(NS(=O)(=O)c2ccc(F)cc2F)cn1`: 8.27% (inactive); `Oc1[nH]c2ccc(Br)cc2c1N=Nc1nn[nH]n1`: 6.9% (inactive).
The same measure for `CCn1c(=S)sc2c(=O)n(CC(=O)Nc3cccc(Br)c3)c(C)nc21`: -2.89% (inactive); for `CCC(=O)c1cc(F)ccc1OCC(=O)Nc1ccc2c(c1)OCCO2`: -2.34% (inactive).
On to `CC(C)c1ccc2oc(=O)cc(CN3CCN(Cc4ccccc4)CC3)c2c1`, for which the inhibition is -0.09% (inactive).
Next, `COc1ccc(CCNC(=O)CSCc2ccc(Br)cc2)cc1OC`: 13.2% (inactive); `NC1=NC2(CCCCC2)N(c2ccc(F)cc2F)C(N)=N1`: 10.2% (inactive); `O=C(C1=C(O)C(=O)N(Cc2ccccc2)C1c1ccco1)c1ccco1` (stereo not given): 4.91% (inactive).
Next, `O=C(CN1CCN(S(=O)(=O)c2ccc(Cl)s2)CC1)N1CCCCC1`: 5.82% (inactive); `CC(C)COC(=O)C1C2C=CC3(CN(C(C)c4ccc(Br)cc4)C(=O)C13)O2` (stereo not given): -1.26% (inactive).
Next, `COc1ncnc2c1N=C1CC(C)(C)CC(N)=C1S2`: 191% (active); `CC1=C(C(=O)OC(C)(C)C)C(c2ccc(Br)cc2)NC(=O)N1CCCC(=O)O` (stereo not given): 2.27% (inactive); `O=C(O)c1cc(S(=O)(=O)N2CCCCCC2)c(Cl)cc1Cl`: 4.06% (inactive).
`CCc1cc(CNC(=O)CC2C(=O)NCCN2Cc2ccccc2C(F)(F)F)on1` (stereo not given): the inhibition is 17.3% (inactive).
The same measure for `CN(C)/C=C1/Nc2ccccc2C1=O`: 5.28% (inactive).
The same measure for `Cc1ccc(C(=O)N/N=C/c2cccc3ccccc23)cn1`: -3.5% (inactive); for `O=C(NCCc1ccccc1)C1CCN(S(=O)(=O)c2ccc(Br)s2)CC1`: -0.6% (inactive); for `O=C(NCCSCc1ccccc1)c1ccc(Cl)c(S(=O)(=O)N2CCOCC2)c1`: 1.14% (inactive).
Next, `Cc1c(NC(=O)C(C)OC(=O)c2c3c(nc4ccccc24)CCC(C)C3)c(=O)n(-c2ccccc2)n1C` (stereo not given): -4.73% (inactive); `C#CCNC(=O)[C@H](Cc1ccc(C(=O)c2ccccc2)cc1)NC(=O)OC(C)(C)C`: -1.48% (inactive); `COc1ccc(OC)c(NC(=O)CN(C)CCOc2ccc(Br)cc2)c1`: -19.6% (inactive).
As to `COC(=O)C1=C(C)Nc2ncnn2C1c1ccco1` (stereo not given), the inhibition was 9.97% (inactive).
As for `Cc1c(-c2ccccc2)nc(N)c(C#N)c1-c1cccs1`, the inhibition is 4.53% (inactive).
For `O=C1c2ccccc2-c2ncnc3c(N4CCOCC4)cc(N4CCOCC4)c1c23`, the inhibition is 48.8% (active).
The same measure for `O=C(COC(=O)c1n[nH]c2ccccc12)NCc1ccccc1`: -0.26% (inactive); for `Cc1nc(-c2ccc(F)cc2)c(CC(=O)N2CCN(S(=O)(=O)c3ccc(F)cc3)CC2)s1`: -0.35% (inactive).
As to `C=CCNC(=O)CSc1nc2scc(-c3ccco3)c2c(=O)n1CC=C`, the inhibition is -5.54% (inactive).
Next, `COc1ccc(/C=N/NC(=O)c2ccncc2)cc1CN1CCCc2ccccc21`: 9.1% (inactive); `C1=C(N2CCOCC2)/C(=C/c2nc3ccccc3[nH]2)CC1`: 105% (active).
On to `Cc1cc(C)c(-c2csc(NC(=O)CCCc3nc4ccccc4c(=O)[nH]3)n2)c(C)c1`, for which the inhibition is -5.51% (inactive).
Consider `O=C(CCc1c[nH]c2ccccc12)NCCOc1ccccc1`, for which the inhibition is 0.99% (inactive).
In the case of `CC(NCc1nc2ccccc2n1C)C12CC3CC(CC(C3)C1)C2` (stereo not given), the inhibition was -2.96% (inactive).
The same measure for `O=c1[nH]c(N2CCOCC2)nc2ccccc12`: 2.38% (inactive); for `O=C(CSc1ccccc1)Nc1cccc(S(=O)(=O)N2CCCCC2)c1`: -3.17% (inactive).
The same measure for `O=C(C1=C(O)C(=O)N(Cc2ccccc2)C1c1cccnc1)c1ccco1` (stereo not given): 2.72% (inactive).
Regarding `Cc1nn(C(=O)c2ccoc2C)c(N)c1-c1ccccc1`, the inhibition is 193% (active).
Next, `Cc1oc2c(c1C(=O)N1CCOCC1)C(=O)c1ccccc1C2=O`: -4.11% (inactive); `O=C(Nc1ccc(C(=O)O)c(O)c1)c1ccccc1`: -1.25% (inactive).
Next, `COc1ccc2nc(N3CCCC(O)C3)c(C#N)cc2c1` (stereo not given): 26.1% (inactive); `CSc1ccccc1-c1nnc(-c2ccc(Cl)cc2)o1`: -2.22% (inactive).
Next, `O=C(Cn1c(NCCO)nc2ccccc21)c1ccc(Cl)cc1Cl`: -2.09% (inactive); `O=C(CCn1c(SCC(=O)c2ccccc2)nc2ccccc2c1=O)NCc1ccc(F)cc1`: 41.6% (active).
For the compound `CCOC(=O)c1ccccc1CN1C(=O)c2ccccc2S1(=O)=O`, the inhibition is 3.41% (inactive).
`O=C(COC(=O)Cn1cnc2ccccc21)Nc1cccc2c1C(=O)c1ccccc1C2=O`: the inhibition was 155% (active).
The same measure for `Cc1ccc(S(=O)(=O)N2CC(C)N(S(C)(=O)=O)C2)cc1` (stereo not given): 7.35% (inactive); for `O=[N+]([O-])c1cc([N+](=O)[O-])c(Oc2cc(F)cc(F)c2F)cc1NN1CCCCC1`: -1.7% (inactive).
The same measure for `CCOc1ccc(NC(=O)CN(C)C(=O)Cn2c(=O)cnc3ccccc32)cc1OCC`: 3.26% (inactive); for `O=C1c2ccccc2C(=O)c2c1cccc2N1CCN(CCO)CC1`: 60.6% (active).
As for `Cc1cc(C)nc(-n2ncc3c2CC(c2ccc(C(C)C)cc2)CC3=O)n1` (stereo not given), the inhibition is 2.19% (inactive).
The same measure for `CCCOc1ccc(C2c3c(oc4cc(C)c(C)cc4c3=O)C(=O)N2CCCN2CCOCC2)cc1` (stereo not given): 14.2% (inactive); for `CC[N+](C)(CC)CCC[n+]1c(-c2ccccc2)c2cc(N)ccc2c2ccc(N)cc21`: 122% (active); for `C=CCn1c(SCc2csc(C)n2)nc2scc(-c3ccc(C)o3)c2c1=O`: -8.6% (inactive).
On to `COc1ccc(-c2nc(CS(=O)CC(=O)NCc3ccccc3)c(C)o2)cc1OC` (stereo not given), for which the inhibition is 9.71% (inactive).
Next, `COC(=O)c1sc(=S)n(-c2ccc(Cl)cc2)c1C`: 1.56% (inactive); `Cc1ccc(C(=O)COC(=O)CCCC(=O)NC2CCCCC2)cc1[N+](=O)[O-]`: -0.81% (inactive); `COC(=O)C[n+]1cccc2ccccc21`: 195% (active).
The same measure for `O=C(NCCc1ccccc1)C1CC1`: 3.41% (inactive).
Next, `COc1ccccc1C(=O)N/C(=C/c1ccco1)C(=O)Nc1ccc(C(=O)O)cc1`: 12.1% (inactive); `N/C(=N\S(=O)(=O)c1cc(C(F)(F)F)cc(C(F)(F)F)c1)c1cccs1`: 5.69% (inactive).
Turning to `COc1ccc(Nc2nc(-c3cccnc3)nc3ccccc23)cn1`, the inhibition was 128% (active).
Next, `Cc1ccc(C(=O)NC(=S)NCCN2CCOCC2)cc1`: 6.07% (inactive); `COC1=C(N2CCOCC2)C(=O)c2ccccc2C1=O`: 6.69% (inactive); `CN(C(=O)COC(=O)c1cc(-c2ccco2)nc2ccccc12)C1CCS(=O)(=O)C1` (stereo not given): 105% (active).
For `CC(=O)NC(C)(C)C1CC=C(C)/C(=N\O)C1` (stereo not given), the inhibition was -0.57% (inactive).
On to `O=C(COC(=O)/C=C/c1ccc(OC(F)F)cc1)NC1CCCCC1`, for which the inhibition is -2.99% (inactive).
The same measure for `O=C(OCC(=O)N1CCOCC1)c1ccc2ccccc2c1`: -1.12% (inactive).
Take `CC(=O)Nc1ccc(S(=O)(=O)NC2Cc3ccccc3C2)cc1`: the inhibition is 1.26% (inactive).
The same measure for `Cn1c2ccccc2c(=O)c2c(=O)n(Cc3ccco3)c(COc3ccccc3)nc21`: 60.6% (active); for `CCOC(=O)C(Cc1ccccc1)NC(=O)CCC(=O)c1ccc(OC)cc1` (stereo not given): 4.46% (inactive); for `O=[N+]([O-])c1ccc(F)cc1Oc1nc(-c2cccnc2)nc2ccccc12`: -2.6% (inactive).
Next, `COc1cccc(C2Nc3cccc4cccc(c34)N2)c1`: 22.2% (inactive); `COC(=O)c1sccc1NC(=S)Nc1ccc(C)cc1`: 13.5% (inactive).
The same measure for `COCCn1c(N)c(NCc2ccccc2)c(=O)[nH]c1=O`: 73.5% (active).
`Cc1cccn2c(=O)c3cc(C(=O)NCC4CCCO4)c(=N)n(Cc4ccc(F)cc4)c3nc12` (stereo not given): the inhibition was -4.4% (inactive).
Next, `CCCN(C(=O)c1nc2nccc(C)n2n1)c1c(N)n(Cc2ccccc2)c(=O)[nH]c1=O`: 0.15% (inactive).
The same measure for `COC(=O)c1cc(OCC(=O)NC2CCCc3ccccc32)cc(C(=O)OC)c1` (stereo not given): 40.6% (active); for `O=C(COC(=O)c1ncc(Cl)c(Cl)c1Cl)NC1CCS(=O)(=O)C1` (stereo not given): -1.74% (inactive); for `COc1ccc(CCn2c(=N)c(C(=O)NCC3CCCO3)cc3c(=O)n4cccc(C)c4nc32)cc1OC` (stereo not given): 2% (inactive).
`O=C(Nn1c(-c2ccc(Cl)cc2)nc2ccccc2c1=O)c1cccnc1Cl`: the inhibition was 5.2% (inactive).
Next, `Cc1ccn2cc(-c3nonc3C)cc2c1`: 11.9% (inactive); `CC(=O)N1c2ccc(S(=O)(=O)N3CCC(C(=O)NC4CCCCC4C)CC3)cc2CC1C` (stereo not given): 2% (inactive).

The record behind these values is PubChem BioAssay AID2057 (The Scripps Research Institute Molecular Screening Center, 2009).
